# Legend:
# Experiment in all cases: yeast three-hybrid, YBZ-1, SC-Leu-His + 0.5 mM 3-AT, 4 days
# Settings in all cases: tags: N-Gal4 AD-HA kept; label: inside an RPR1-promoter hybrid RNA with tandem MS2 sites; ssRNA
# PUM1 PUF domain R1-RLT = PUM1 PUF domain R1-RLT (Homo sapiens, UniProt Q14671 828-1176, S863R;R864L;Q867T)
# How it was run: (§1)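 Sequencing with Illumina followed PCR amplification of the repeat regions from transformants grown four days on SC-Leu (input) or SC-Leu-His + 0.5 mM 3-AT (selection). The transformants were strain YBZ-1 with a LexA–MS2 coat fusion and a HIS3 reporter, carrying Pumilio-1 PUF domain libraries and matching RNA elements. The interaction score is the log change in variant frequency from input to selection, computed in log2 with a pseudocount of 1 for absent variants.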
# PUM1 PUF domain R7-RGL = PUM1 PUF domain R7-RGL (Homo sapiens, UniProt Q14671 828-1176, S1079R;N1080G;E1083L)
# Chain of PUM1 PUF domain R7-RGL (Q14671 828-1176 S1079R/N1080G/E1083L): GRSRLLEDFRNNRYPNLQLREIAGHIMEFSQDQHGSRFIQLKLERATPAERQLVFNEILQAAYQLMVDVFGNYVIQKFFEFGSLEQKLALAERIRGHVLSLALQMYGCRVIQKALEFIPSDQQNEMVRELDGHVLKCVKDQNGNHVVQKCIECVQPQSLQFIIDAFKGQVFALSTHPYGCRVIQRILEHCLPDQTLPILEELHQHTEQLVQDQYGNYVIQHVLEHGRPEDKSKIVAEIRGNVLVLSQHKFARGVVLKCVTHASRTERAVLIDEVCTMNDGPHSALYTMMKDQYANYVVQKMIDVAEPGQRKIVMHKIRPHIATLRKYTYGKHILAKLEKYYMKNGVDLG
# How it was run: as §1
# PUM1 PUF domain R7-TPG = PUM1 PUF domain R7-TPG (Homo sapiens, UniProt Q14671 828-1176, S1079T;N1080P;E1083G)
# Chain of PUM1 PUF domain R7-TPG (Q14671 828-1176 S1079T/N1080P/E1083G): as the sequence (Q14671 828-1176 S1079R/N1080G/E1083L) above, with R252T, G253P, L256G counted along it
# How it was run: as §1
# PUM1 PUF domain R7-GIV = PUM1 PUF domain R7-GIV (Homo sapiens, UniProt Q14671 828-1176, S1079G;N1080I;E1083V)
# Chain of PUM1 PUF domain R7-GIV (Q14671 828-1176 S1079G/N1080I/E1083V): as the sequence (Q14671 828-1176 S1079R/N1080G/E1083L) above, with R252G, G253I, L256V counted along it
# How it was run: as §1
# PUM1 PUF domain R4-ARS = PUM1 PUF domain R4-ARS (Homo sapiens, UniProt Q14671 828-1176, N971A;H972R;Q975S)
# Chain of PUM1 PUF domain R4-ARS (Q14671 828-1176 N971A/H972R/Q975S): as the sequence (Q14671 828-1176 S1079R/N1080G/E1083L) above, with N144A, H145R, Q148S, R252S, G253N, L256E counted along it
# How it was run: as §1
# PUM1 PUF domain R4-CPG = PUM1 PUF domain R4-CPG (Homo sapiens, UniProt Q14671 828-1176, N971C;H972P;Q975G)
# Chain of PUM1 PUF domain R4-CPG (Q14671 828-1176 N971C/H972P/Q975G): as the sequence (Q14671 828-1176 S1079R/N1080G/E1083L) above, with N144C, H145P, Q148G, R252S, G253N, L256E counted along it
# How it was run: as §1
# PUM1 PUF domain R3-SPW = PUM1 PUF domain R3-SPW (Homo sapiens, UniProt Q14671 828-1176, C935S;R936P;Q939W)
# Chain of PUM1 PUF domain R3-SPW (Q14671 828-1176 C935S/R936P/Q939W): as the sequence (Q14671 828-1176 S1079R/N1080G/E1083L) above, with C108S, R109P, Q112W, R252S, G253N, L256E counted along it
# How it was run: as §1
# PUM1 PUF domain R8-YYR = PUM1 PUF domain R8-YYR (Homo sapiens, UniProt Q14671 828-1176, N1122Y;Q1126R)
# Chain of PUM1 PUF domain R8-YYR (Q14671 828-1176 N1122Y/Q1126R): as the sequence (Q14671 828-1176 S1079R/N1080G/E1083L) above, with R252S, G253N, L256E, N295Y, Q299R counted along it
# How it was run: as §1
# PUM1 PUF domain R3-SPD = PUM1 PUF domain R3-SPD (Homo sapiens, UniProt Q14671 828-1176, C935S;R936P;Q939D)
# Chain of PUM1 PUF domain R3-SPD (Q14671 828-1176 C935S/R936P/Q939D): as the sequence (Q14671 828-1176 S1079R/N1080G/E1083L) above, with C108S, R109P, Q112D, R252S, G253N, L256E counted along it
# How it was run: as §1
# PUM1 PUF domain R5-ERC = PUM1 PUF domain R5-ERC (Homo sapiens, UniProt Q14671 828-1176, C1007E;Q1011C)
# Chain of PUM1 PUF domain R5-ERC (Q14671 828-1176 C1007E/Q1011C): as the sequence (Q14671 828-1176 S1079R/N1080G/E1083L) above, with C180E, Q184C, R252S, G253N, L256E counted along it
# How it was run: as §1
# PUM1 PUF domain R5-LHG = PUM1 PUF domain R5-LHG (Homo sapiens, UniProt Q14671 828-1176, C1007L;R1008H;Q1011G)
# Chain of PUM1 PUF domain R5-LHG (Q14671 828-1176 C1007L/R1008H/Q1011G): as the sequence (Q14671 828-1176 S1079R/N1080G/E1083L) above, with C180L, R181H, Q184G, R252S, G253N, L256E counted along it
# How it was run: as §1
# PUM1 PUF domain R5-KTL = PUM1 PUF domain R5-KTL (Homo sapiens, UniProt Q14671 828-1176, C1007K;R1008T;Q1011L)
# Chain of PUM1 PUF domain R5-KTL (Q14671 828-1176 C1007K/R1008T/Q1011L): as the sequence (Q14671 828-1176 S1079R/N1080G/E1083L) above, with C180K, R181T, Q184L, R252S, G253N, L256E counted along it
# How it was run: as §1
# PUM1 PUF domain R5-KRD = PUM1 PUF domain R5-KRD (Homo sapiens, UniProt Q14671 828-1176, C1007K;Q1011D)
# Chain of PUM1 PUF domain R5-KRD (Q14671 828-1176 C1007K/Q1011D): as the sequence (Q14671 828-1176 S1079R/N1080G/E1083L) above, with C180K, Q184D, R252S, G253N, L256E counted along it
# How it was run: as §1
# PUM1 PUF domain R5-KQV = PUM1 PUF domain R5-KQV (Homo sapiens, UniProt Q14671 828-1176, C1007K;R1008Q;Q1011V)
# Chain of PUM1 PUF domain R5-KQV (Q14671 828-1176 C1007K/R1008Q/Q1011V): as the sequence (Q14671 828-1176 S1079R/N1080G/E1083L) above, with C180K, R181Q, Q184V, R252S, G253N, L256E counted along it
# How it was run: as §1
# PUM1 PUF domain R5-LWV = PUM1 PUF domain R5-LWV (Homo sapiens, UniProt Q14671 828-1176, C1007L;R1008W;Q1011V)
# Chain of PUM1 PUF domain R5-LWV (Q14671 828-1176 C1007L/R1008W/Q1011V): as the sequence (Q14671 828-1176 S1079R/N1080G/E1083L) above, with C180L, R181W, Q184V, R252S, G253N, L256E counted along it
# How it was run: as §1
# PUM1 PUF domain R8-PWY = PUM1 PUF domain R8-PWY (Homo sapiens, UniProt Q14671 828-1176, N1122P;Y1123W;Q1126Y)
# Chain of PUM1 PUF domain R8-PWY (Q14671 828-1176 N1122P/Y1123W/Q1126Y): as the sequence (Q14671 828-1176 S1079R/N1080G/E1083L) above, with R252S, G253N, L256E, N295P, Y296W, Q299Y counted along it
# How it was run: as §1
# PUM1 PUF domain R8-SYN = PUM1 PUF domain R8-SYN (Homo sapiens, UniProt Q14671 828-1176, N1122S;Q1126N)
# Chain of PUM1 PUF domain R8-SYN (Q14671 828-1176 N1122S/Q1126N): as the sequence (Q14671 828-1176 S1079R/N1080G/E1083L) above, with R252S, G253N, L256E, N295S, Q299N counted along it
# How it was run: as §1
# PUM1 PUF domain R3-RTF = PUM1 PUF domain R3-RTF (Homo sapiens, UniProt Q14671 828-1176, C935R;R936T;Q939F)
# Chain of PUM1 PUF domain R3-RTF (Q14671 828-1176 C935R/R936T/Q939F): as the sequence (Q14671 828-1176 S1079R/N1080G/E1083L) above, with C108R, R109T, Q112F, R252S, G253N, L256E counted along it
# How it was run: as §1
# PUM1 PUF domain R3-TCD = PUM1 PUF domain R3-TCD (Homo sapiens, UniProt Q14671 828-1176, C935T;R936C;Q939D)
# Chain of PUM1 PUF domain R3-TCD (Q14671 828-1176 C935T/R936C/Q939D): as the sequence (Q14671 828-1176 S1079R/N1080G/E1083L) above, with C108T, R109C, Q112D, R252S, G253N, L256E counted along it
# How it was run: as §1
# PUM1 PUF domain R2-VYL = PUM1 PUF domain R2-VYL (Homo sapiens, UniProt Q14671 828-1176, N899V;Q903L)
# Chain of PUM1 PUF domain R2-VYL (Q14671 828-1176 N899V/Q903L): as the sequence (Q14671 828-1176 S1079R/N1080G/E1083L) above, with N72V, Q76L, R252S, G253N, L256E counted along it
# How it was run: as §1
# Chain of PUM1 PUF domain R1-RLT (Q14671 828-1176 S863R/R864L/Q867T): as the sequence (Q14671 828-1176 S1079R/N1080G/E1083L) above, with S36R, R37L, Q40T, R252S, G253N, L256E counted along it
sequence,measurement,setting,value
GGCUAGAACUAGUGGAUCCCCCGGCGCCCGGCGGCUCGAGCCCGGGUAAGUGUAAAUCGUCUGCAUGCCGCCGGGCGCCAUGCCUGCAGGUCGACUCUAGAAAACAUG,binding signal,PUM1 PUF domain R1-RLT,4.76 log2 enrichment (interaction score)
GGCUAGAACUAGUGGAUCCCCCGGCGCCCGGCGGCUCGAGCCCGGGUAAGUUUAAAUAGUCUGCAUGCCGCCGGGCGCCAUGCCUGCAGGUCGACUCUAGAAAACAUG,binding signal,PUM1 PUF domain R7-RGL,3.07 log2 enrichment (interaction score)
same,binding signal,PUM1 PUF domain R7-TPG,4.42 log2 enrichment (interaction score)
same,binding signal,PUM1 PUF domain R7-GIV,2.42 log2 enrichment (interaction score)
GGCUAGAACUAGUGGAUCCCCCGGCGCCCGGCGGCUCGAGCCCGGGUAAGUGUACAUAGUCUGCAUGCCGCCGGGCGCCAUGCCUGCAGGUCGACUCUAGAAAACAUG,binding signal,PUM1 PUF domain R4-ARS,3.28 log2 enrichment (interaction score)
same,binding signal,PUM1 PUF domain R4-CPG,2.44 log2 enrichment (interaction score)
GGCUAGAACUAGUGGAUCCCCCGGCGCCCGGCGGCUCGAGCCCGGGUAAGUCUAAAUAGUCUGCAUGCCGCCGGGCGCCAUGCCUGCAGGUCGACUCUAGAAAACAUG,binding signal,PUM1 PUF domain R7-RGL,1.29 log2 enrichment (interaction score)
GGCUAGAACUAGUGGAUCCCCCGGCGCCCGGCGGCUCGAGCCCGGGUAAGUGUAAAUAGUCUGCAUGCCGCCGGGCGCCAUGCCUGCAGGUCGACUCUAGAAAACAUG,binding signal,PUM1 PUF domain R4-ARS,4.61 log2 enrichment (interaction score)
same,binding signal,PUM1 PUF domain R4-CPG,4.34 log2 enrichment (interaction score)
same,binding signal,PUM1 PUF domain R3-SPW,3.13 log2 enrichment (interaction score)
same,binding signal,PUM1 PUF domain R8-YYR,5.34 log2 enrichment (interaction score)
same,binding signal,PUM1 PUF domain R3-SPD,3.36 log2 enrichment (interaction score)
same,binding signal,PUM1 PUF domain R5-ERC,2.93 log2 enrichment (interaction score)
same,binding signal,PUM1 PUF domain R5-LHG,2.63 log2 enrichment (interaction score)
GGCUAGAACUAGUGGAUCCCCCGGCGCCCGGCGGCUCGAGCCCGGGUAAGUGUAAAUGGUCUGCAUGCCGCCGGGCGCCAUGCCUGCAGGUCGACUCUAGAAAACAUG,binding signal,PUM1 PUF domain R1-RLT,3.03 log2 enrichment (interaction score)
GGCUAGAACUAGUGGAUCCCCCGGCGCCCGGCGGCUCGAGCCCGGGUAAGUGUUAAUAGUCUGCAUGCCGCCGGGCGCCAUGCCUGCAGGUCGACUCUAGAAAACAUG,binding signal,PUM1 PUF domain R5-KTL,1.72 log2 enrichment (interaction score)
same,binding signal,PUM1 PUF domain R5-KRD,4.94 log2 enrichment (interaction score)
same,binding signal,PUM1 PUF domain R5-KQV,2.42 log2 enrichment (interaction score)
same,binding signal,PUM1 PUF domain R5-LWV,2.42 log2 enrichment (interaction score)
GGCUAGAACUAGUGGAUCCCCCGGCGCCCGGCGGCUCGAGCCCGGGUAAGUGUAUAUAGUCUGCAUGCCGCCGGGCGCCAUGCCUGCAGGUCGACUCUAGAAAACAUG,binding signal,PUM1 PUF domain R4-ARS,2.12 log2 enrichment (interaction score)
same,binding signal,PUM1 PUF domain R4-CPG,3.14 log2 enrichment (interaction score)
GGCUAGAACUAGUGGAUCCCCCGGCGCCCGGCGGCUCGAGCCCGGGUAAGCGUAAAUAGUCUGCAUGCCGCCGGGCGCCAUGCCUGCAGGUCGACUCUAGAAAACAUG,binding signal,PUM1 PUF domain R8-PWY,2.57 log2 enrichment (interaction score)
same,binding signal,PUM1 PUF domain R8-YYR,5.94 log2 enrichment (interaction score)
same,binding signal,PUM1 PUF domain R8-SYN,2.66 log2 enrichment (interaction score)
GGCUAGAACUAGUGGAUCCCCCGGCGCCCGGCGGCUCGAGCCCGGGUAAGUGUAAUUAGUCUGCAUGCCGCCGGGCGCCAUGCCUGCAGGUCGACUCUAGAAAACAUG,binding signal,PUM1 PUF domain R3-RTF,2.83 log2 enrichment (interaction score)
GGCUAGAACUAGUGGAUCCCCCGGCGCCCGGCGGCUCGAGCCCGGGUAAGUGUAAGUAGUCUGCAUGCCGCCGGGCGCCAUGCCUGCAGGUCGACUCUAGAAAACAUG,binding signal,PUM1 PUF domain R3-TCD,4.9 log2 enrichment (interaction score)
GGCUAGAACUAGUGGAUCCCCCGGCGCCCGGCGGCUCGAGCCCGGGUAAGUGUGAAUAGUCUGCAUGCCGCCGGGCGCCAUGCCUGCAGGUCGACUCUAGAAAACAUG,binding signal,PUM1 PUF domain R5-ERC,3.21 log2 enrichment (interaction score)
same,binding signal,PUM1 PUF domain R5-LHG,4.33 log2 enrichment (interaction score)
same,binding signal,PUM1 PUF domain R5-KRD,1.06 log2 enrichment (interaction score)
same,binding signal,PUM1 PUF domain R5-LWV,1.82 log2 enrichment (interaction score)
GGCUAGAACUAGUGGAUCCCCCGGCGCCCGGCGGCUCGAGCCCGGGUAAGUGUAAAAAGUCUGCAUGCCGCCGGGCGCCAUGCCUGCAGGUCGACUCUAGAAAACAUG,binding signal,PUM1 PUF domain R2-VYL,2.41 log2 enrichment (interaction score)
GGCUAGAACUAGUGGAUCCCCCGGCGCCCGGCGGCUCGAGCCCGGGUAAGUGUCAAUAGUCUGCAUGCCGCCGGGCGCCAUGCCUGCAGGUCGACUCUAGAAAACAUG,binding signal,PUM1 PUF domain R5-ERC,1.33 log2 enrichment (interaction score)
same,binding signal,PUM1 PUF domain R5-KTL,2.84 log2 enrichment (interaction score)
same,binding signal,PUM1 PUF domain R5-LHG,1.75 log2 enrichment (interaction score)
same,binding signal,PUM1 PUF domain R5-KRD,6.86 log2 enrichment (interaction score)
same,binding signal,PUM1 PUF domain R5-KQV,5.39 log2 enrichment (interaction score)
GGCUAGAACUAGUGGAUCCCCCGGCGCCCGGCGGCUCGAGCCCGGGUAAGUGUAAAUUGUCUGCAUGCCGCCGGGCGCCAUGCCUGCAGGUCGACUCUAGAAAACAUG,binding signal,PUM1 PUF domain R1-RLT,4.16 log2 enrichment (interaction score)

# Source: article PMC8384837, “Expanding the binding specificity for RNA recognition by a PUF domain”
